The source made the active and inactive calls. Entries that show only a call come without a potency. Calls follow the shape of the dose curve; as a rule, active = well fitted curve in the direction sought with a large enough effect in the repeat runs; inconclusive = weak or mixed curves; inactive = flat fitted curve, though single readings scatter.
experiment: qHTS assay to test for compound auto fluorescence at 460 nm (blue) in HepG2 cell free culture (AID 720685); settings: Cell-free culture medium, blue autofluorescence 405/460 nm; series mostly up to 91.3 µM
From the text: U.S. Tox21 Program National Center for Advancing Translational Sciences [NCATS] NIH Chemical Genomics Center [NCGC] U.S. Environmental Protection Agency [EPA] National Institutes of Environmental Health Sciences [NIEHS] National Toxicology Program [NTP] U.S. Food and Drug Administration [FDA] Tox21 Assay Overview: Compound auto fluorescence often interferes with screening of the compound library against various biological targets and signaling pathways. Some of these compounds may have fluorophoric properties. Such properties may interfere with the assay outputs resulting in false positives and/or negatives. To decrease such complications and ensure the compound activities are relevant in terms of biological response, the Tox21 10K compound library was screened for auto fluorescence. From the fluorophores used as reporter signals in our screening assays, the auto fluorescence equivalencies of compounds against three fluorophores have been evaluated: Triamterene, Fluorescein and Rose Bengal sodium for blue, green and red fluorescence, respectively. The fluorescence intensities were measured using Excitation/Emission wavelengths at 405/460nm, 485/535nm and 540/590nm for blue, green and red labels, respectively. This assay includes the blue fluorescence data.
Tox21 Assay Protocol Summary: 5 uL of culture medium (MEM containing 10% FBS) per well was dispensed into black wall/clear bottom 1536-well plates using a Multidrop Combi Dispenser (ThermoFisher Scientific, Waltham, MA). After 23 nL compound or DMSO vehicle was transferred into assay plate by a pintool work station (Kalypsys, San Diego, CA), fluorescence intensities in the assay plates were measured by an Envision (PerkinElmer, Shelton, CT) plate reader using three labels for measuring blue, green and red fluorescence at […] 460, 535 and 590nm respectively.

Compound	Potency	fluorescence, % of fluorescent control
Oc1ccc2c(c1)-c1ccccc1C2	inactive	–
CSc1ccc(/C=C2/C(C)=C(CC(=O)O)c3cc(F)ccc32)cc1	inactive	–
c1cc(C(c2ccc(OCC3CO3)cc2)c2ccc(OCC3CO3)cc2)ccc1OCC1CO1 (stereo not given)	inactive	–
Cc1c(C)c2c(c(C)c1O)CCC(C)(COc1ccc(CC3SC(=O)NC3=O)cc1)O2 (stereo not given)	inactive	–
CCCC/C=C/CCCCO	inactive	–
O=C(c1ccc(F)cc1)C1CCN(CCn2c(=O)[nH]c3ccccc3c2=O)CC1	inactive	–
Fc1ccc([C@@H]2CCNC[C@H]2COc2ccc3c(c2)OCO3)cc1	inactive	–
[Cl][Bi]([Cl])([c]1ccccc1)([c]1ccccc1)[c]1ccccc1	inactive	–
Cc1onc(-c2ccccc2Cl)c1C(=O)N[C@@H]1C(=O)N2[C@@H]1SC(C)(C)[C@@H]2C(=O)O	–	0.0226% [at 18.6 µM] (inactive)
O=C(OCC(COC(=O)c1ccccc1)(COC(=O)c1ccccc1)COC(=O)c1ccccc1)c1ccccc1	inactive	–
CC(C)(C)CC(C)(C)c1ccc(OCCOCC[N+](C)(C)Cc2ccccc2)cc1	inactive	–
CC[C@H](c1ccc(O)cc1)[C@@H](CC)c1ccc(O)cc1	inactive	–
COc1ccc(C(=O)/C(Br)=C\C(=O)O)cc1	inactive	–
Cc1[nH]nc2c1N=C(c1ccccc1Cl)c1cc([N+](=O)[O-])ccc1N2	inactive	–
CCCN(CCC)c1c([N+](=O)[O-])cc(C(F)(F)F)c(N)c1[N+](=O)[O-]	inactive	–
Oc1cccc(-c2c3nc(c(-c4cccc(O)c4)c4ccc([nH]4)c(-c4cccc(O)c4)c4nc(c(-c5cccc(O)c5)c5ccc2[nH]5)CC4)C=C3)c1	inactive	–
[Cl][Au]([Cl])[Cl]	inactive	–
O=C(Oc1ccccc1)c1ccccc1C(=O)Oc1ccccc1	inactive	–
CN1CCN(CCC(=O)N2c3ccccc3Sc3ccc(C(F)(F)F)cc32)CC1	inactive	–
CC(=O)S[C@@H]1CC2=CC(=O)CC[C@]2(C)[C@H]2CC[C@@]3(C)[C@@H](CC[C@@]34CCC(=O)O4)[C@H]12	inactive	–

Compound	Potency	fluorescence, % of fluorescent control
O=C1c2c(O)ccc(Nc3ccc(CCO)cc3)c2C(=O)c2c([N+](=O)[O-])ccc(O)c21	inactive	–
Oc1ccc(N=Nc2ccccc2)cc1	inactive	–
CC1(C)CCC(C)(C)c2cc(C(=O)Nc3ccc(C(=O)O)cc3)ccc21	inactive	–
CC(C)(C)C(=O)OCOC(=O)[C@@H]1N2C(=O)[C@@H](NC(=O)[C@H](N)c3ccccc3)[C@H]2SC1(C)C	–	0.014% [at 18.6 µM] (inactive)
Oc1c(Cl)cc(Cl)c2cccnc12	inactive	–
CCOC(=O)c1nc(C(Cl)(Cl)Cl)n(-c2ccc(Cl)cc2Cl)n1	inactive	–
Cc1ccc(O)c(C(C)(C)C)c1	inactive	–
ON=C1CCCC1	inactive	–
Cc1ccc(O)c2ncccc12	inactive	–
CS(=O)(=O)CCNCc1ccc(-c2ccc3ncnc(Nc4ccc(OCc5cccc(F)c5)c(Cl)c4)c3c2)o1	inactive	–
CCCCN1CCCC[C@H]1C(=O)Nc1c(C)cccc1C	inactive	–
O=C(NOCC1CC1)c1ccc(F)c(F)c1Nc1ccc(I)cc1Cl	inactive	–
CC(C)n1nc(-c2cc3cc(O)ccc3[nH]2)c2c(N)ncnc21	inactive	–
O=C(NO)C1(NS(=O)(=O)c2ccc(Oc3ccc(F)cc3)cc2)CCOCC1	inactive	–
Nc1c(Cl)cc(Cl)cc1Cl	inactive	–
O=C1c2ccccc2Cc2ccccc21	inactive	–
CC(C)(C)c1ccc(C(=O)O)cc1	inactive	–
CCCCCCC[N+](CC)(CC)CCCCc1ccc(Cl)cc1	–	-0.0851% [at 18.6 µM] (inactive)
O=C(Nc1cccc([N+](=O)[O-])c1)c1cc2ccccc2cc1O	inactive	–
CCCCCCCC/C=C/CCCCCCCC1=NCCN1CCO	inactive	–
